Among the data in PubChem BioAssay (EPA / NIEHS) are AC50 and outcome values, retold here.

Structures are written as SMILES. The source made the active and inactive calls. How the source made its calls: active means hit-call score of the fitted dose curve at least 0.9, where 1 is the maximum; inactive means score below 0.9.

Read-out in this test: DNA damage-inducible transcript 3 (DDIT3), DDIT3 (gene 1649)
Description: LTEA_HepaRG_DDIT3: Life Technologies and Expression Analysis (LTEA) Assay for DNA damage-inducible transcript 3 (DDIT3) using HepaRG (AID 2283488). To be noted: mRNA level, 48 h; actives raise or lower the signal. As for the experimental part:
LTEA_HepaRG is a cell based, multiplexed-readout assay that uses HepaRG, a human liver cell line, with measurements taken at 48 hours after chemical dosing on a 96-well plate.LTEA_HepaRG_DDIT3 is one of 102 assay component(s) measured in the LTEA HepaRG cell culture assay. It is a marker of Oxidative Stress.Data from the assay component LTEA_HepaRG_DDIT3 was analyzed into 1 endpoint. This assay endpoint, LTEA_HepaRG_DDIT3, was analyzed with bidirectional fitting relative to DMSO as the negative control and baseline of activity. Using a type of inducible reporter, measures of mRNA induction for gain or loss-of-signal activity can be used to understand regulation of transcription factor activity. To generalize the intended target to other relatable targets, this assay endpoint is annotated to the dna binding intended target family, where the subfamily is basic leucine zipper.
A total of 1060 chemcials from the ToxCast library were tested in eight-point concentration-response experiments. Cell culture and cytotoxicity assays were conducted at Thermo Fisher Scientific's Custom Services facility (Madison, WI). A single lot of human HepaRG cells (Thermo Fisher Scientific, Frederick, MD) was used for the cell culture experiments. 96-well format collagen type I coated plates of human HepaRG cells were prepared using established methods. Briefly, cryopreserved HepaRG cells were thawed, plated at a density of approximately 100,000 cells/well in HepaRG Thaw, Plate, and General Purpose media (HPRG770, Thermo Fisher Scientific), and incubated for 48 hours. 0.5% DMSO was selected as vehicle control to balance the requisite need of DMSO in HepaRG cultures to maintain differentiation (for example, baseline metabolism, proportions of hepatocytes vs. cholangiocytes), while enabling further hepatic receptor pathway activation (for example, PXR and CAR) in response to chemical exposure. 48 hours after plating, the culture medium was replaced with HepaRG Serum-Free Incudtion Media. Cells were exposed to each test chemical in duplicate and maintained in CO2 incubators for another 48 hours. Chemical plates were thawed to room temperature and 200x concentrations of treatment groups were prepared. 8-point conentration-reponse curves were made with the highest exposure at 100 uM, followed by half-log dilutions, all in 0.5% DMSO. Each test plate contained variouse controls, induction positive controls (1mM phenobarbital), cytotoxicity positive controls ([…] aflatoxin B1), vehicle controls (0.5% DMSO), and total lysis controls (0.5% DMSO). Cell morphology images were taken using an Essen IncuCyte FLR automated microscope, with six 96-well plates imaged in about 24 minutes. Images were captured and exported and JPEG files. Spent culture media was transfered to black-well plates for the LDH assay, and remaining media was sorted at -80 C for later use. Cells were treated with RLT buffer and frozen until shipped for gene expression analysis. Total RNA was isolated from the cell suspension in 75 uL of Buffer RLT (Qiagen, Germantown, MD 20874) by Quintiles/Expression Analysis (Durham, NC) using a custom isolation procedure. Total RNA from each plate well was transferred to a preamplification plate. Fluidigm's 96.96 Dynamic ArrayTM (Fluidigm, Amsterdam, the Netherlands) technology was used for gene expression analyses by quantitative reverse transcription polymerase chain reaction (qRT-PCR, performed by Quintiles/Expression Analysis, Durham, NC)89. Standard TaqManTM Assays (Applied Biosystems/ThermoFisher Scientific, Foster City, CA) were used to assess the expression of 93 genes selected based on their selectivity and sensitivity to important hepatic receptors known to be modulated by environmental chemicals; importance in human hepatocyte functionality; and hepatotoxicity. […]
As to `CS(=O)(=O)c1ccc([C@@H](C[C@H]2CCC(=O)C2)C(=O)Nc2cnccn2)cc1Cl`, the concentration at half-maximal activity (AC50) was 18.6 µM (active).

In the case of `O=C(O)c1cccnc1`, the compound was called inactive. Still for that read-out and setting: as for `O=C(O)CC(O)(CC(=O)O)C(=O)O`, the entry is “inactive”; as for `N[C@@H](Cc1c[nH]c2ccccc12)C(=O)O`, “inactive”. With `CSc1ccc(Oc2ccc(S(N)(=O)=O)cc2CN(C)C)cc1C`, the half-maximal activity concentration (AC50) was 75.2 µM (active). Consider `Cc1occc(=O)c1O`, for which the compound was classed as inactive. For `CCc1nc(N)nc(N)c1-c1ccc(Cl)cc1`, the AC50 was 77.8 µM (active).

Consider `COc1ccc(OC(F)(F)F)cc1CN[C@H]1CCCN[C@H]1c1ccccc1`, for which the half-maximal activity concentration (AC50) is 72.8 µM (active).

As to `Cc1cc(Cc2ccc(N)c(C)c2)ccc1N`, the compound was called inactive. The same measure, in the same setting: as for `O=C(O)c1[nH]n(-c2ccc(S(=O)(=O)O)cc2)c(=O)c1N=Nc1ccc(S(=O)(=O)O)cc1`, the entry is “inactive”.

As to `CCCCC(CC)COP(=O)(OCC(CC)CCCC)OCC(CC)CCCC` (stereo not given), the result was inactive. In the case of `O=C1NC(=O)C(c2ccccc2)(c2ccccc2)N1`, the compound was called inactive. On to `CCCCC(CC)CO` (stereo not given), for which the outcome was inactive. The same measure, in the same setting: next, `S=c1[nH]c2ccccc2s1`: “inactive”. Same read-out and setting: next, `C/C=C/c1ccc(OC)cc1`: “inactive”; `CCCCC(CC)COC(=O)CCCCCCCC(=O)OCC(CC)CCCC` (stereo not given): “inactive”; `Nc1nc(Cl)nc2c1ncn2[C@H]1C[C@H](O)[C@@H](CO)O1`: “inactive”. As to `O=C1CCCCC1`, the compound was classed as inactive. Same read-out and setting: next, `OCC(CO)n1cnc(-c2ccc(F)cc2)c1-c1ccnc(Oc2ccccc2)n1`: “inactive”; `CC(C)COC(=O)CCCCC(=O)OCC(C)C`: “inactive”. `COC(=O)CCCC(=O)OC`: the result was inactive. Still for that read-out and setting: next, `CC(C)OC(=O)C(C)(C)Oc1ccc(C(=O)c2ccc(Cl)cc2)cc1`: “inactive”. The same measure, in the same setting: next, `CCCCCCC(CCCCCCCCCCC(=O)OCC(COC(C)=O)OC(C)=O)OC(C)=O` (stereo not given): “inactive”; `CC(C)c1cccc(C(C)C)c1`: “inactive”. The same measure, in the same setting: as for `NC1CCCCC1`, the entry is “inactive”; as for `CCCC[C@H]1CN(CC2CCOCC2)C(=O)OC12CCN(C1(C)CCN(C(=O)c3c(C)ncnc3C)CC1)CC2`, “inactive”; as for `CCCCCCC(C=O)=Cc1ccccc1`, “inactive”. As to `C=CCc1ccc(OC)c(OC)c1`, the result was inactive. As for `CCCC(=O)O`, the result was inactive.

`Cn1cnc2c1c(=O)[nH]c(=O)n2C`: the compound was called inactive.

Turning to `CC(=O)O`, the compound was called inactive. Consider `COC(=O)[C@H]1[C@H]2C[C@@H]3c4[nH]c5cc(OC)ccc5c4CCN3C[C@H]2C[C@@H](OC(=O)c2cc(OC)c(OC)c(OC)c2)[C@@H]1OC`, for which the half-maximal activity concentration (AC50) is 55.1 µM (active). In the case of `Cc1ccc(C(C)(C)C)c(O)c1`, the outcome was inactive.

For `O=NO`, the outcome was inactive. With `O=C(N[C@@H](c1ccccc1)[C@@H]1CCCCN1)c1cccc(C(F)(F)F)c1Cl`, the concentration at half-maximal activity (AC50) is 50 µM (active). Consider `CC1(C)C(=O)NC(=O)N1CO`, for which the call was inactive. Regarding `CC(C)(C)c1ccccc1`, the result was inactive. As for `Cc1ccc(-c2cc(C(F)(F)F)nn2-c2ccc(S(N)(=O)=O)cc2)cc1`, the concentration at half-maximal activity (AC50) was 68.8 µM (active). As to `CN(C)CCCN(C)CCCN(C)C`, the result was inactive. Consider `CC(=O)CC(c1ccccc1)c1c(O)c2ccccc2oc1=O` (stereo not given), for which the result was inactive.
